Compounds without any hit were thinned out: in the full panel of roughly 83,000, 20% have a hit.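 Activity criterion: percent growth below 10, measured after cells in 96-well plates were exposed to a single compound concentration for 48 hours.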 Unmarked numbers belong to inactive results. Active and inactive are the calls of the source.

This test has as its system HL-60(TB) leukemia. Briefly: NCI-60 one-dose screen, 48 h (100 = growth as untreated, 0 = no growth, -100 = all killed). The following applies: 10 µM unless noted.
Consider `N#Cc1c(C#N)c(SSc2c(C#N)c(C#N)c(N)n2-c2ccccc2)n(-c2ccccc2)c1N`, for which the growth is 99.2%. The result for `CN(/C(N)=N/N=C/c1c2ccccc2cc2ccccc12)C1CCCCC1` reads 35.4%. With `COc1ccc(-c2cc(-c3ccc(Nc4nc(Nc5ccc(Cl)cc5)nc(Nc5ccc(Cl)cc5)n4)cc3)no2)cc1`, the growth is -43.5% (active).
